We go through five compounds from PubChem BioAssay (EPA / NIEHS).

Read-out in assay [1]: Macrophage colony-stimulating factor (MCSF), CSF1 (gene 1435)
In words: BSK_hDFCGF_MCSF: BioMAP Diversity Plus: hDFCGF Assay for Macrophage colony-stimulating factor (MCSF) Biomarker Activity (AID 2283060). The note with it: primary human foreskin fibroblasts; actives raise or lower the signal. An outline of the steps:
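Human foreskin primary fibroblasts were treated with test chemical for 24 h, and M-CSF was then measured by ELISA. Data were fitted bidirectionally against DMSO as the negative control and activity baseline.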

A short description of assay [2]: BSK_hDFCGF_SRB: Viability Assessment in the BioMAP Diversity Plus: hDFCGF Assay (AID 2283061).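 Also: cells exposed to compound for 24 h before the read.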 The note with it: primary human foreskin fibroblasts. The gist of the method:
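Human foreskin primary fibroblasts were treated with compound and assessed 24 h after dosing. Total protein was measured by sulforhodamine B staining (0.1% SRB after 10% TCA fixation, 560 nm read) as a cytotoxicity marker, with bidirectional fitting against DMSO baseline.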

Read-out in assay [3]: TIMP metallopeptidase inhibitor 1 (TIMP1), TIMP1 (gene 7076)
The experiment in a line: BSK_hDFCGF_TIMP1: BioMAP Diversity Plus: hDFCGF Assay for TIMP metallopeptidase inhibitor 1 (TIMP1) Biomarker Activity (AID 2283062). The following applies: primary human foreskin fibroblasts; actives raise or lower the signal. An outline of the steps: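 Primary human foreskin fibroblasts in the hDFCGF system were dosed with compound for 24 h, then TIMP-1 was measured by ELISA. Activity was fitted bidirectionally relative to DMSO control; parallel SRB staining assessed cytotoxicity.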

Read-out in assay [4]: Monokine induced gamma interferon (MIG), CXCL9 (gene 4283)
In words: BSK_hDFCGF_MIG: BioMAP Diversity Plus: hDFCGF Assay for Monokine induced gamma interferon (MIG) Biomarker Activity (AID 2283063). The note with it: primary human foreskin fibroblasts; actives raise or lower the signal. The gist of the method:
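ELISA read-out of MIG from primary human dermal fibroblasts 24 h post-dosing. Gain or loss of signal fitted bidirectionally, DMSO as baseline.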

Read-out in assay [5]: Matrix Metallopeptidase 1 (MMP1), MMP1 (gene 4312)
In words: BSK_hDFCGF_MMP1: BioMAP Diversity Plus: hDFCGF Assay for Matrix Metallopeptidase 1 (MMP1) Biomarker Activity (AID 2283064). The following applies: primary human foreskin fibroblasts; actives raise or lower the signal. An outline of the steps: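 hDFCGF primary fibroblasts (human foreskin); chemical added; 24 h; MMP1 by ELISA; bidirectional fit vs DMSO.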

Read-out in assay [6]: Vascular cell adhesion molecule 1 (VCAM1), VCAM1 (gene 7412)
The experiment in a line: BSK_hDFCGF_VCAM1: BioMAP Diversity Plus: hDFCGF Assay for Vascular cell adhesion molecule 1 (VCAM1) Biomarker Activity (AID 2283065).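 As to AC50: VCAM-1 protein level quantified by ELISA after 24 h chemical exposure.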 The following applies: primary human foreskin fibroblasts; actives raise or lower the signal. The gist of the method:
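Primary human foreskin fibroblasts (hDFCGF system) were dosed with chemical and VCAM-1 was measured by ELISA 24 h later. Bidirectional curve fitting used DMSO as negative control and activity baseline.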

Read-out in assay [7]: Plasminogen activator inhibitor-1 (PAI1), SERPINE1 (gene 5054)
In words: BSK_hDFCGF_PAI1: BioMAP Diversity Plus: hDFCGF Assay for Plasminogen activator inhibitor-1 (PAI1) Biomarker Activity (AID 2283066). The following applies: primary human foreskin fibroblasts; actives raise or lower the signal. The gist of the method:
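Primary dermal fibroblasts (human foreskin), hDFCGF system; compound 24 h; PAI-1 by ELISA; bidirectional fit vs DMSO control.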

Read-out in assay [8]: Intercellular Adhesion Molecule 1 (ICAM1), ICAM1 (gene 3383)
The experiment in a line: BSK_KF3CT_ICAM1: BioMAP Diversity Plus: KF3CT Assay for Intercellular Adhesion Molecule 1 (ICAM1) Biomarker Activity (AID 2283067). The following applies: primary human keratinocytes with fibroblasts; actives raise or lower the signal. The gist of the method:
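Human keratinocyte plus foreskin fibroblast primary co-culture was exposed to chemical for 24 h. ICAM-1 was then quantified by ELISA, and the data were fit bidirectionally against DMSO as the negative control and baseline.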

Read-out in assay [9]: Interferon-gamma inducible Protein 10 (IP10), CXCL10 (gene 3627)
The experiment in a line: BSK_KF3CT_IP10: BioMAP Diversity Plus: KF3CT Assay for Interferon-gamma inducible Protein 10 (IP10) Biomarker Activity (AID 2283068). The note with it: primary human keratinocytes with fibroblasts; actives raise or lower the signal. An outline of the steps: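 In a primary skin co-culture of keratinocytes and fibroblasts, IP-10 is quantified by ELISA at 24 h after dosing. SRB staining of parallel wells monitors overt toxicity. Curves are fitted both directions against DMSO.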

Assay [10] in a line: BSK_KF3CT_SRB: Viability Assessment in the BioMAP Diversity Plus: KF3CT Assay (AID 2283069).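 Also: fitted for both signal gain and loss against DMSO baseline.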 The note with it: primary human keratinocytes with fibroblasts. An outline of the steps:
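Keratinocytes co-cultured with foreskin fibroblasts (human primary); chemical added, 24 h; fix 10% TCA, stain 0.1% SRB, A560. Bidirectional fit vs DMSO.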

Read-out in assay [11]: Interleukin-1 alpha (IL1a), IL1A (gene 3552)
In words: BSK_KF3CT_IL1a: BioMAP Diversity Plus: KF3CT Assay for Interleukin-1 alpha (IL1a) Biomarker Activity (AID 2283070). The note with it: primary human keratinocytes with fibroblasts; actives raise or lower the signal. The gist of the method: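 Chemicals were dosed onto co-cultured human keratinocytes and foreskin fibroblasts, IL-1a was quantified by ELISA at 24 h, and activity was fitted in both directions relative to DMSO controls.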

Read-out in assay [12]: TIMP metallopeptidase inhibitor 2 (TIMP2), TIMP2 (gene 7077)
The experiment in a line: BSK_KF3CT_TIMP2: BioMAP Diversity Plus: KF3CT Assay for TIMP metallopeptidase inhibitor 2 (TIMP2) Biomarker Activity (AID 2283071). The following applies: primary human keratinocytes with fibroblasts; actives raise or lower the signal. The gist of the method: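 Cells: human keratinocytes co-cultured with foreskin fibroblasts. Treat with chemical, 24 h. Measure TIMP-2 by ELISA; fit curves bidirectionally vs DMSO baseline.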

Read-out in assay [13]: C-C motif chemokine 2 (Homo sapiens) (UniProt P13500)
The experiment in a line: BSK_KF3CT_MCP1: BioMAP Diversity Plus: KF3CT Assay for Monocyte Chemoattractant Protein 1 (MCP1/CCL2) Biomarker Activity (AID 2283073). The following applies: primary human keratinocytes with fibroblasts; actives raise or lower the signal. An outline of the steps:
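Human keratinocyte plus foreskin fibroblast primary co-culture exposed to chemical for 24 h. MCP-1 levels measured by ELISA. Bidirectional curve fitting relative to DMSO negative control as baseline.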

Read-out in assay [14]: Matrix Metallopeptidase 9 (MMP9), MMP9 (gene 4318)
The experiment in a line: BSK_KF3CT_MMP9: BioMAP Diversity Plus: KF3CT Assay for Matrix Metallopeptidase 9 (MMP9) Biomarker Activity (AID 2283074).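 As to AC50: MMP9 protein level quantified by ELISA in the co-culture.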 The note with it: primary human keratinocytes with fibroblasts; actives raise or lower the signal. An outline of the steps: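 Human keratinocyte/foreskin fibroblast co-culture; compound added; 24 h; MMP-9 by ELISA; bidirectional fit vs DMSO baseline.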

Read-out in assay [15]: urokinase plasminogen activator (uPA), PLAU (gene 5328)
In words: BSK_KF3CT_uPA: BioMAP Diversity Plus: KF3CT Assay for urokinase plasminogen activator (uPA) Biomarker Activity (AID 2283075). The note with it: primary human keratinocytes with fibroblasts; actives raise or lower the signal. An outline of the steps: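 ELISA readout of uPA, analyzed for signal gain or loss relative to DMSO, from a human primary keratinocyte–foreskin fibroblast co-culture measured 24 h after chemical treatment.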

Read-out in assay [16]: CD40, CD40 (gene 958)
The experiment in a line: BSK_LPS_CD40: BioMAP Diversity Plus: LPS Assay for CD40 Biomarker Activity (AID 2283076). The following applies: primary human HUVEC with PBMC; actives raise or lower the signal. The gist of the method: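 Primary human umbilical vein endothelial cells co-cultured with peripheral blood mononuclear cells, LPS-stimulated, were dosed with chemical and read 24 h later. CD40 levels were measured by ELISA and fitted bidirectionally against DMSO as negative control and baseline.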

Read-out in assay [17]: E-selectin (Homo sapiens) (UniProt P16581)
In words: BSK_LPS_Eselectin: BioMAP Diversity Plus: LPS Assay for Eselectin Biomarker Activity (AID 2283077). The following applies: primary human HUVEC with PBMC; actives raise or lower the signal. An outline of the steps: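 Human umbilical vein endothelial cells co-cultured with peripheral blood mononuclear cells under LPS stimulation; E-selectin measured by ELISA 24 h after chemical dosing. Activity fitted bidirectionally against DMSO as negative control and baseline.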

Read-out in assay [18]: Interleukin-8 (IL8), CXCL8 (gene 3576)
The experiment in a line: BSK_LPS_IL8: BioMAP Diversity Plus: LPS Assay for Interleukin-8 (IL8) Biomarker Activity (AID 2283078). The following applies: primary human HUVEC with PBMC; actives raise or lower the signal. The gist of the method: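 Human umbilical vein endothelial cells co-cultured with PBMC were stimulated with LPS; IL-8 levels were measured by ELISA 24 h after chemical dosing. Activity was fitted bidirectionally against DMSO as negative control and baseline.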

A short description of assay [19]: BSK_LPS_SRB: Viability Assessment in the BioMAP Diversity Plus: LPS Assay (AID 2283079).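 Also: total protein by sulforhodamine B absorbance as a cytotoxicity measure; measured one day after compound addition; fitted in both directions against DMSO so loss or gain of signal counts.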 The following applies: primary human HUVEC with PBMC. The gist of the method: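 Human umbilical vein endothelial cells co-cultured with PBMC (LPS system) were dosed for 24 h. Total protein was stained with 0.1% sulforhodamine B after 10% TCA fixation, read at 560 nm, and fitted bidirectionally against DMSO baseline.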

Read-out in assay [20]: Interleukin-1 alpha (IL1a), IL1A (gene 3552)
The experiment in a line: BSK_LPS_IL1a: BioMAP Diversity Plus: LPS Assay for Interleukin-1 alpha (IL1a) Biomarker Activity (AID 2283080). The following applies: primary human HUVEC with PBMC; actives raise or lower the signal. The gist of the method: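 Human umbilical vein endothelial cells co-cultured with peripheral blood mononuclear cells were LPS-stimulated and exposed to test chemicals for 24 h. IL-1 alpha was quantified by ELISA, with bidirectional curve fitting against DMSO as the negative control and baseline.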

Where “and” joins values, the source holds several entries; their conditions need not be identical. Identical values can stand only once. The source holds several records for some structures; these can differ, active in one and inactive in another. Calls of active or inactive are those of the source. The calls were made as follows: active = hit-call score of the fitted dose curve at least 0.9, where 1 is the maximum; inactive = score below 0.9.

Sequence of E-selectin (Homo sapiens) (P16581 whole entry, looked up): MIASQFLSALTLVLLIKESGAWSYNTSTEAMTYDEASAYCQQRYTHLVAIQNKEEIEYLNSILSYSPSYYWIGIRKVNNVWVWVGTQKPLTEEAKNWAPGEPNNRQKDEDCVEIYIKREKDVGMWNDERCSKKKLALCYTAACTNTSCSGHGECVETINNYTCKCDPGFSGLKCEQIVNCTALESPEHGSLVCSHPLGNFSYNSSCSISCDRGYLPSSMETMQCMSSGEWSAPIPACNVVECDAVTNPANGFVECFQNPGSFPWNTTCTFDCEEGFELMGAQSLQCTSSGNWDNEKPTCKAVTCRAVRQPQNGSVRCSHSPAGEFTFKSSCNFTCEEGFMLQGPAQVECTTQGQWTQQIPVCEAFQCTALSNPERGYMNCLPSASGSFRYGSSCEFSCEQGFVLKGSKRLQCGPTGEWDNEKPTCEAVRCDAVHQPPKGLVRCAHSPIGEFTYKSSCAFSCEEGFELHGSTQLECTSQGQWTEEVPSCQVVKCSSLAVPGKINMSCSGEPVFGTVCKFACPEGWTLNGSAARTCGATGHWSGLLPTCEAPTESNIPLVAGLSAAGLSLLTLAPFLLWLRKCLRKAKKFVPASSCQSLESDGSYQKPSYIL

As for `NC(=O)C(F)(F)C(F)(F)C(F)(F)C(F)(F)F`, the outcome in [1], in assay [2], in assay [3], in assay [4], in [5] and in assay [6] was inactive. The outcome in assay [7], in [8], in [9], in assay [10], in assay [11] and in assay [12] was inactive. For the same compound, the outcome in assay [13], in assay [14], in [15], in assay [16], in assay [17] and in [18] was inactive. The outcome in [19] and in assay [20] was inactive.
As a reminder, the AC50 is the concentration giving half of the maximal activity seen. With `FC(F)(F)C(F)(F)C(F)(F)CI`, the outcome in [1], in assay [2], in assay [3], in assay [4], in assay [5] and in [6] was inactive. The result in assay [7], in assay [8], in assay [9], in assay [10], in [11] and in [12] was inactive. In addition, the result in assay [13], in assay [14], in [15], in [16], in [17] and in [18] was inactive. The result in [19] was inactive. Moreover, the AC50 in assay [18] was 1.84 µM (active).
On to `CS(C)(=O)=O`, for which the result in [1], in assay [2], in assay [3], in [4], in assay [5] and in assay [6] was inactive. For the same compound, the result in assay [7], in [8], in assay [9], in assay [10], in assay [11] and in assay [12] was inactive. Moreover, the result in [13], in [14], in assay [15], in assay [16], in assay [17] and in assay [18] was inactive. In [19], the outcome was inactive.
Turning to `CCCCNc1ccccc1`, the result in assay [1], in assay [2], in assay [3], in [4], in assay [5] and in assay [6] was inactive. Also, the result in assay [7], in [8], in [9], in [10], in [11] and in assay [12] was inactive. Further, the result in assay [13], in assay [14], in [15], in [16], in assay [17] and in assay [18] was inactive. Also, the result in assay [19] and in assay [20] was inactive.
`OCCCC(F)(F)C(F)(F)C(F)(F)C(F)(F)C(F)(F)C(F)(F)C(F)(F)F`: the half-maximal activity concentration (AC50) in assay [1] is 15.6 µM (active) and 16.6 µM (active); in assay [2], 18.3 µM (active) and 17.2 µM (active); in assay [3], 14.6 µM (active) and 14.4 µM (active); in [4] it was 16.3 µM (active) and 14.6 µM (active); in assay [5], 13 µM (active) and 15 µM (active); in assay [6], 11 µM (active) and 9.2 µM (active). For the same compound, the half-maximal activity concentration (AC50) in assay [7] is 15.3 µM (active) and 14.9 µM (active); in [8], 28.3 µM (active) and 47.3 µM (active); in assay [9], 23.9 µM (active) and 49.7 µM (active); in assay [10], 24.2 µM (active) and 49 µM (active); in assay [11], 24 µM (active) and 43.8 µM (active); in [12] it was 14.7 µM (active) and 37 µM (active). For the same compound, the concentration at half-maximal activity (AC50) in assay [13] was 27.3 µM (active) and 42.9 µM (active); in [14], 20 µM (active) and 45 µM (active); in assay [15] it was 22.8 µM (active) and 47.2 µM (active); in assay [16], 45.6 µM (active) and 45.1 µM (active); in assay [17] it was 50.6 µM (active) and 43.6 µM (active); in [18], 53.5 µM (active) and 54.5 µM (active). Moreover, the AC50 in [19] was 54 µM (active) and 46.2 µM (active).
